KCNQ2 block: inhibitors of rat KCNQ2 potassium channel. B-score at 10 µM. CHO-K1 KCNQ2, FluxOR thallium flux, 20 min; active compounds read low. O88943. actives 1.1% (n = 310,000);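 active means fluorescence ratio B-score at most minus 3 library SDs, with starting brightness B-score within 2 library SDs, cut at about -5.5 in these data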
Target sequence (O88943 whole entry, looked up): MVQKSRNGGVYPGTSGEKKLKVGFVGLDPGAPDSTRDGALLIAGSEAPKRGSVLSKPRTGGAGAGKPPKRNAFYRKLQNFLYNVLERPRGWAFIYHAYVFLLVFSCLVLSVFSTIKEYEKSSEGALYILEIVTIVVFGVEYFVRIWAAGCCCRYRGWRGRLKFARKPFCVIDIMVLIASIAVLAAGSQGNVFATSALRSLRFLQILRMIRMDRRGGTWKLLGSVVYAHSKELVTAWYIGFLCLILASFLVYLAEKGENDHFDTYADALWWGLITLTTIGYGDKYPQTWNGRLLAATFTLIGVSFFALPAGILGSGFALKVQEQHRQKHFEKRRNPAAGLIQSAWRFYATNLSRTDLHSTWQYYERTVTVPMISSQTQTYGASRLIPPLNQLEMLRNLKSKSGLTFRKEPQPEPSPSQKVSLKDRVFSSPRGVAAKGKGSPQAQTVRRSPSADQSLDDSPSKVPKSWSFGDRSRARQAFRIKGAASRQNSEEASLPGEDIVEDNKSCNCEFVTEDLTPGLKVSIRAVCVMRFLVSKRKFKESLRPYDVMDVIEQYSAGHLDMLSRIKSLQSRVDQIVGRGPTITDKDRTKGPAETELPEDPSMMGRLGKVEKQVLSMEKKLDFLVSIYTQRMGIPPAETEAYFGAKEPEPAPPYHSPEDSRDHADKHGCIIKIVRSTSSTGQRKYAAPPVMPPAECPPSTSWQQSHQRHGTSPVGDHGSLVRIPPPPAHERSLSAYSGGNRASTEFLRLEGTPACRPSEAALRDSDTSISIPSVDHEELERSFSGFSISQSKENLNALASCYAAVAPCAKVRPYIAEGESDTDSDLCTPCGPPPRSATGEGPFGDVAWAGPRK
KCNQ2 pot: enhances the rat KCNQ2 potassium channel. O88943. CHO-K1 KCNQ2, FluxOR thallium flux fluorescence; active compounds read high. B-score at 10 µM. actives 0.54% (n = 310,000). AID 2239;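 active means fluorescence ratio B-score at least 3 SD of library B-scores, with initial fluorescence B-score within 3 of them, cut at about 5.3 in these data; same plate scores as AID 2156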;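 further: B-score of peak minus minimum over baseline fluorescence ratio after K+ and Tl+ stimulus; positive B-score means potentiation of KCNQ2 with more thallium influx and brighter signal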
Starred values were filed as active, the others as inactive; i = inactive; . = no result shown. Sampled rows, rich in hits. Any-hit rate of the full collection: about 1.6%.

SMILES | KCNQ2 block | KCNQ2 pot
CN(C)/C=C/C(=O)c1ccc(Cl)c([N+](=O)[O-])c1 | i | .
CCc1cc2c(=O)[nH]c(N3CCCC3)nc2s1 | i | .
CCN(Cc1ccccc1)S(=O)(=O)c1cc(C(=O)NCC2CCCCC2)ccc1OC | i | .
CCc1nccn1CCC(=O)N1CCCC(N2CCN(c3cccc(Cl)c3)CC2)C1 (stereo not given) | i | 0.82
COc1cccc(N2CCN(C(=O)c3cccc(N4C(=O)NC5CC4(C)Oc4c(OC)cccc45)c3)CC2)c1 (stereo not given) | i | 1.1
O=C(NCCS(=O)(=O)N1CCCCC1)c1ccccc1 | i | 0.1
CN1CCN(S(=O)(=O)c2cccc(C(=O)Oc3ccc(Br)cc3F)c2)CC1 | i | 0.98
CC(C)c1cc(-c2cc(C(=O)NCc3ccccc3)on2)nc(NCC2CC2)n1 | i | 0.68
COC(=O)c1ccc(NC(=O)c2cccc(NC(=O)c3ccccc3)c2)cc1 | i | 1.3
Cc1nn(-c2ccccc2Cl)c(Cl)c1/C=N/Nc1cccc(C(=O)O)c1 | i | 5.2
Cc1ccc(Cl)c(OCCCN(C)Cc2ccccc2)c1 | i | .
COc1ccc(CNc2ccccc2)cc1Br | i | .
O=[N+]([O-])c1ccccc1Sc1nccn1Cc1ccccc1 | -6.5* | -6.5
Nc1ccc(/C=C/C(=O)c2cccs2)cc1 | -6.9* | -6.9
COc1ccc(CN2CCNC(=O)C2CC(=O)NCCCC2CCCC2)c(F)c1 (stereo not given) | i | 0.2
COc1cccc(-c2nn(-c3ccccc3)cc2C(=O)O)c1 | i | 0.55
N#CCC(=N)N1CCN(c2ccc(F)cc2)CC1 | i | .
Cn1c(-c2ccc3c(c2)OCO3)cnc1NCc1ccccc1Cl | i | 0.69
Cc1ccccc1-c1nc(C#N)c(N2CCC(C)CC2)o1 | -8.1* | -8.1
COc1ccc(S(=O)(=O)N(C)C)cc1NC(=O)CCCSc1ccccc1 | i | 0.61
OCCC1CN(Cc2cnc(-c3ccc(Cl)cc3)nc2)CCN1C1CCCC1 (stereo not given) | i | 0.04
CCn1c(NCc2c[nH]c3ccccc23)nc2ccccc21 | -6.5* | -6.5
C#CCN(C)CC/C=C1\c2ccccc2CSc2ccccc21 | -6* | -6
O=C(CCc1ccc(CCC(=O)c2cccs2)s1)c1cccs1 | -6.8* | -6.8
COc1ccccc1NC(=O)c1ccc2nc(-c3ccccc3)c(-c3ccccc3)nc2c1 | -7.1* | -7.1
SMILES | KCNQ2 block | KCNQ2 pot
Cc1cc(C(C)(C)C)ccc1OCCN(C)C | i | .
COc1ccc(-c2nc(CN(CC3CCC(=O)N3)C(C)C)c(C)o2)c(C)c1C (stereo not given) | -6.7* | -6.7
CC(NC(=O)c1ccc(F)cc1)C1CC2CCC1C2 (stereo not given) | i | .
COc1ccc(N/N=C(\C=N\O)C(=O)c2ccc(OC)cc2)cc1 | i | .
Cc1ccc(-c2nnc(OCc3nc4ccccc4n3C)c3ccccc23)cc1 | i | 0.98
c1ccc(N2CCOCC2)c(Nc2nc3ccccc3n3cnnc23)c1 | -6.3* | -6.3
NC(=S)N=Nc1c(O)n(CCCl)c2ccc(Br)cc12 | i | .
COC(=O)C1=C(C)N(c2cccc(OC)c2)C(=O)/C1=C\c1ccco1 | -6.2* | -6.2
COc1cc(OC)c(NC(=O)CN(C)S(=O)(=O)c2ccc(-c3ccc(=O)[nH]n3)s2)cc1Cl | i | 0.64
O=C(/C=C/c1ccc2c(c1)OCO2)NCCSCc1ccc(Cl)cc1Cl | -7.8* | -7.8
CC(NC(=O)c1ccccc1)C(=O)NC1=NCCS1 (stereo not given) | i | 0.56
COc1ccccc1N1CCN(/N=C/c2ccc(Cl)c([N+](=O)[O-])c2)CC1 | -6.1* | -6.1
COc1ccc2nc(SC(C(=O)c3ccccc3)c3ccccc3)nc(C)c2c1 (stereo not given) | -5.6* | -5.6
Cc1[nH]c2ccc(C(=O)NCCCN(C)C3CCCCC3)cc2c1C | i | 0.26
COc1ccccc1NC(=O)CC1CCCC1 | i | 0.84
Cc1cccc(NC(=O)Cn2cnc(S(=O)(=O)N3CCCC3)c2)c1C | i | 0.33
O=C(NCC(c1cccs1)N1CCOCC1)c1ccccc1NS(=O)(=O)c1ccc(Cl)c([N+](=O)[O-])c1 (stereo not given) | -6.2* | -6.2
O=C(NNc1ncccc1Cl)c1c(Cl)cccc1Cl | i | 0.12
Cc1ccc(OCCCCN(C)Cc2ccccc2)c(Br)c1 | i | .
O=C(CCCCC(=O)NCCc1ccccc1)NCCc1ccccc1 | i | 0.71
O=C(O)CC1(CC(=O)Nc2ccc3ccccc3c2)CCCCC1 | i | .
Cc1ccc(C(=O)NCC(=O)OCC(=O)NC2CCS(=O)(=O)C2)cc1C (stereo not given) | i | 1.3
CSc1ccc(CN(C)CC(=O)NCc2ccccc2)cc1 | i | .
COc1ccc(N2CCN(C(=O)c3cccnc3)CC2)c([N+](=O)[O-])c1 | i | .
COc1cccc(NC(=O)Cn2cc3c(n2)CCCCC3)c1 | -6.5* | -6.5
SMILES | KCNQ2 block | KCNQ2 pot
O=C(N/N=C/c1cccc([N+](=O)[O-])c1)C1CC1c1ccccc1 (stereo not given) | i | 15*
COc1ccccc1C1C(C(C)=O)=C(O)C(=O)N1c1ccc(O)cc1 (stereo not given) | i | 0.12
COCCn1c(SCC(=O)N2CCCc3ccccc32)nc2ccccc2c1=O | -6.7* | -6.7
O=C(CSc1nc2ccsc2c(=O)n1NC(=O)c1ccccc1)Nc1nccs1 | i | .
O=C(CCNC(=O)C1CCN(S(=O)(=O)c2ccc(F)cc2)CC1)NCc1ccc(Cl)cc1 | i | .
Cc1ccc(-c2csc3nc[nH]c(=S)c23)cc1C | i | 10*
COc1ccc(/C=C/C(=O)N(CC(C)C)CC(C)C)cc1Br | -5.9* | -5.9
Cc1ccc(C)c(S(=O)(=O)N2CCN(C(=O)Cn3[nH]c(=O)c4ccccc4c3=O)CC2)c1 | i | .
CCc1c(C)c2cc(Cl)c(O)c(CN3CCCC3)c2oc1=O | i | .
COc1cccc(NC(=O)c2cc3ccccc3o/c2=N\O)c1 | i | .
Cc1ccccc1OC(=O)n1c(=S)oc2cc(Cl)ccc21 | i | 6.9*
Cc1csc(C(C)N(C)C(=O)CCc2nnc(CCc3ccccc3)o2)n1 (stereo not given) | i | 2.8
CCN1CCN(c2ccc(S(=O)(=O)N3CCCCC3)cc2NC(=O)c2ccc([N+](=O)[O-])s2)CC1 | i | 1.3
CS(=O)(=O)N(CC(=O)NC1CC1)C1CCCCC1 | i | 0.01
COc1cccc(CN(C)C(=O)c2cc(S(=O)(=O)N3CCN(c4ccccc4)CC3)ccc2Cl)c1 | -5.6* | -5.6
O=C(CN1CCc2ccccc2C1)Nc1ccc(F)cc1F | i | .
C#CCNC(=O)C1=C[C@@H](C)[C@H](CCCO)[C@@H](OCC)O1 | i | 1.4
Cc1ccc(C(=O)/C=C\C(=O)c2ccc(C)cc2)cc1 | -5.7* | -5.7
CC(C)(Oc1ccc(Cl)cc1)C(=O)OCc1nc2ccsc2c(=O)[nH]1 | i | 1.5
C=C(C)c1cccc(C(C)(C)NC(=O)Nc2ccccc2OCC)c1 | i | 8.7*
O=C(N1CCN(Cc2ccccc2)CC1)C12CC3CC(CC(C3)C1)C2 | -5.6* | -5.6
CCCOc1ccc(-c2nc(N3CCN(CC)CC3)c3ccccc3n2)cc1 | i | .
